Shown are actives, neighbours in structure and some others; about 2.3% of the full set was active somewhere.
Mcl-1 Bim block = inhibitors of Bim peptide binding to Mcl-1, primary screen, biochemical, bead-based flow cytometry, multiplex. Bim peptide-Mcl-1 binding. inhibition, % at 10 µM. 0.1% of 190,000 active. AID 1009, 2008; in the data active means inhibition above about 40%
Target sequence (Q07820 whole entry, looked up): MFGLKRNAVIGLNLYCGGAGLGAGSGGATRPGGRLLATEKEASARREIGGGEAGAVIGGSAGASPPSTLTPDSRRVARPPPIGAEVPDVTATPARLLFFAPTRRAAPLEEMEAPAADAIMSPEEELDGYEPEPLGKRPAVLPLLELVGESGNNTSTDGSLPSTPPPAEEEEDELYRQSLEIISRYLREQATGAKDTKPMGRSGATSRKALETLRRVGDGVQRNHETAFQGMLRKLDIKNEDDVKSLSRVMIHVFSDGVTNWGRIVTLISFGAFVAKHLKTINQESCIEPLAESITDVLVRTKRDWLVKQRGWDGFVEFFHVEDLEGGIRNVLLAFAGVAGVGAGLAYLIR
GLD-1 TGE inh = GLD-1/TGE RNA complex disruptors, primary screen, biochemical, fluorescence polarization; purified GLD-1 + fluorescein TGE RNA; inhibition, % at 5.96 µM; 0.44% of 320,000 active; AID 2280, 2010;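 active means percent inhibition above a per-plate cutoff, the plate mean of test compounds plus 3 SD, cut at about 30% in these data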
MCL1-BIM inh = inhibitors of MCL1 binding to BIM-BH3, primary screen, biochemical, fluorescence polarization; Induced myeloid leukemia cell differentiation protein Mcl-1 (Homo sapiens), Q07820; GST-MCL1 / FITC-Bim-BH3 fluorescence polarization; inhibition, % at 10.9 µM; 0.68% of 320,000 active; AID 2057, 2009;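 active means inhibition above the mean inhibition of all tested compounds plus 3 SD, set per campaign, cut at about 40% in these data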;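 further: higher means more loss of mP so more displacement of Bim peptide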
Mcl1 Noxa PPI = Mcl-1/Noxa binding inhibitors, primary screen, biochemical, TR-FRET, 1536-well | Induced myeloid leukemia cell differentiation protein Mcl-1 (Homo sapiens), Q07820 | TR-FRET Mcl-1/Noxa peptide binding, 2 h | inhibition, % at 21.7 µM | 1.5% of 220,000 active;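 active means compounds that cut the protein-peptide binding signal by more than 50% relative to plate controls in a single-dose test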;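 further: His-tagged Mcl-1 with rhodamine Noxa BH3 peptide and terbium anti-His antibody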
Bcl-xL primary = inhibitors of human Bcl-xL, primary screen, biochemical, fluorescence polarization, HTS; 0.7% of 320,000 active; inhibition, % at 10.9 µM; Bcl-2-like protein 1 (Homo sapiens), Q07817; GST-Bcl-xL / FITC-Bim BH3 peptide fluorescence polarization;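 active means inhibition above the mean of all tested compounds plus 3 SD, cutoff set per campaign, cut at about 30% in these data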;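 further: inhibitors lower millipolarization by displacing the labeled peptide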
Target sequence (Q07817 whole entry, looked up): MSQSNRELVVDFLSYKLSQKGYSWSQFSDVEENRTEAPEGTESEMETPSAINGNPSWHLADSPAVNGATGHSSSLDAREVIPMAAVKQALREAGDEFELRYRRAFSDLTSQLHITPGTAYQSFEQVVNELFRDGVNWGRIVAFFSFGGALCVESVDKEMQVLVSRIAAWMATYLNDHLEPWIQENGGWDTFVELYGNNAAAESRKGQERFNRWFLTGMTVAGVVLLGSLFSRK
Mcl1 Bid PPI = Mcl-1/Bid binding inhibitors, primary screen, biochemical, TR-FRET, 1536-well; Induced myeloid leukemia cell differentiation protein Mcl-1 (Homo sapiens), Q07820; 0.97% of 220,000 active; TR-FRET Mcl-1/Bid-Dy647 peptide binding; inhibition, % at 21.7 µM;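 active means compounds that cut the binding signal by more than half at the single screening dose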;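 further: His-tagged Mcl-1 with europium anti-His antibody binding Bid BH3 peptide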
Hits are given with their value; – = inactive; · = not tested or not shown.

SMILES	Mcl-1 Bim block	GLD-1 TGE inh	MCL1-BIM inh	Mcl1 Noxa PPI	Bcl-xL primary	Mcl1 Bid PPI
C=CCn1cc(/C=C/c2cc[n+](C)cc2)c2ccccc21	·	56.6	–	·	46.3	·
O=C(NCc1ccccn1)C(=O)NCC(c1ccco1)N1CCN(c2ccc(F)cc2)CC1 (stereo unspecified)	–	–	–	–	32	–
CCOC(=O)C1=C(C)N(c2ccccc2)C(=O)/C1=C\c1ccc(O)c(OC)c1	·	–	–	–	–	–
COc1cc(-c2ccc(Nc3ccccc3C(=O)O)c(OC)c2)ccc1Nc1ccccc1C(=O)O	·	·	·	105	·	98
COc1cccc(N2CCN(C3CC(=O)N(c4ccc(F)c(Cl)c4)C3=O)CC2)c1 (stereo unspecified)	–	–	–	–	–	–
CCOc1ccc(CCNC(=O)COC(=O)c2ccc(OC(C)C)cc2)cc1OCC	·	–	–	·	–	·
COc1ccc(N=Cc2c(O)n(-c3ccc(OC)cc3)c(=O)c3ccccc23)cc1	–	–	–	–	–	–
CN(C)c1ccc(NC(=O)/C=C/c2ccccc2Cl)cc1	–	–	–	77	–	–
CCN1C(=O)[C@@H]2[C@@H](c3ccc(-c4ccc(Cl)c(Cl)c4)c(OC)c3)N3CCCC[C@@]3(C(=O)OC)[C@@H]2C1=O	·	–	–	·	–	·
S=c1[nH]nc(-c2ccco2)n1/N=C/c1cccc(Cl)c1Cl	–	–	–	72	–	–
O=Nc1c(-c2cccc([N+](=O)[O-])c2)nc2ncccn12	·	–	–	55	–	–
Cc1cc(C)c2nc(N3CCCN(C(=O)c4ccco4)CC3)c(C#N)cc2c1	–	–	–	72.9	–	54.9
O=C(O)CCCNc1cc(N2CCC3(CC2)OCCO3)c2noc3c2c1C(=O)c1ccccc1-3	–	–	90	89	71	–
N#Cc1cccc(NC(=O)Cn2cnc(S(=O)(=O)N3CCOCC3)c2)c1	·	–	–	·	–	·
O=C(c1ccco1)N1CCN(Cc2cccnc2)CC1	–	–	–	–	–	51
O=C(Cc1cccc2ccccc12)Nc1ccccc1	·	–	–	·	–	·
COc1cccc(C(Nc2ccccn2)c2oc(CO)cc(=O)c2O)c1 (stereo unspecified)	–	–	–	74	–	–
CCOc1ccccc1NC(=O)CN(C)S(=O)(=O)c1cccc2nsnc12	–	–	–	–	–	88
CCOC(=O)c1c(CSC(=N)N)n(-c2ccc(Br)cc2)c2cc(Br)c(OC(C)=O)cc12	–	·	·	65	·	–
O=C(c1ccccc1)N1CCN(Cc2ccccc2Br)CC1	–	–	–	–	–	84
Cc1ccc(C2C(C#N)=C(N)Oc3c2sc2ccccc32)o1 (stereo unspecified)	–	–	–	74	–	–
CCOc1ccc(CC(=O)Nc2ccc(S(=O)(=O)N3CCCC3)cc2)cc1	·	–	–	·	–	·
Cc1ccc(C2C(C(=O)c3ccco3)=C(O)C(=O)N2c2nnc(C)s2)cc1 (stereo unspecified)	–	34	–	–	31	–
CCCSC1=N/C(=C\c2ccsc2)C(=O)S1	–	–	–	–	–	–
Cc1ccc(/C=C2/C(=O)c3ccc(C(=O)O)cc3C2=O)o1	–	·	·	72	·	–
SMILES	Mcl-1 Bim block	GLD-1 TGE inh	MCL1-BIM inh	Mcl1 Noxa PPI	Bcl-xL primary	Mcl1 Bid PPI
CCCOc1ccc(-c2c(C(=O)N/N=C(\C)c3ccco3)nnn2-c2nonc2N)cc1	·	–	–	·	69	·
COc1ccc(CCNc2nc(-c3sc(N)nc3C)cs2)cc1OC	–	–	–	–	–	–
CCNC(=O)N1c2ccc(OCC)cc2C(C)=CC1(C)C	–	68	45	–	48	–
Cc1cccc[n+]1C1C(c2ccccc2)C(C#N)=C(C(=C=[N-])C#N)NC1(O)C1CC1 (stereo unspecified)	–	–	–	–	44	–
Cc1cc(OCC(=O)Nc2ccc(N3CCN(C(=O)c4ccco4)CC3)cc2)cc(C)c1Cl	–	–	–	–	–	57
CC1=C(C(=O)OCc2ccccc2)C(/C=C/c2ccccc2)NC(=S)N1 (stereo unspecified)	–	–	–	–	–	54
COCCN(C(=O)c1csnn1)C(C(=O)NC1CCCC1)c1ccccc1F (stereo unspecified)	·	–	–	·	–	·
Cc1cccc(NC(=O)Nc2ccc3c(c2)CCC3)c1	·	–	–	·	–	·
COC(=O)C1=C(C)OC(N)=C(C#N)C1c1cccnc1 (stereo unspecified)	–	–	–	–	–	–
Oc1ccc(-c2csc(Nc3ncccn3)n2)cc1O	–	·	·	87	·	–
COc1ccc(C=NCC2COc3ccccc3O2)cc1OC (stereo unspecified)	–	–	–	–	–	–
COc1ccc(/C=C(\NC(=O)c2ccco2)C(=O)NCc2ccco2)cc1	·	–	–	·	–	·
CN(C)/C=C1/C=C(c2ccccc2)OC1=O	–	–	–	–	–	–
COC(=O)Cn1cc(/C=N/NC(=O)COc2cccc3cccnc23)c2ccccc21	–	–	–	–	–	65
Cc1cc2nc(-c3ccc(SCC(=O)Nc4nccs4)nc3)[nH]c2cc1C	–	·	·	73	·	–
CCOC(=O)c1sc2nc(NC(=O)COc3ccccc3)sc2c1C	–	–	–	55	–	–
Cc1ccc(C)c(NC(=O)C2CCN(S(=O)(=O)c3ccc4c(c3)NC(=O)CO4)CC2)c1	·	–	–	·	–	·
O=C(NCc1ccccn1)C(=O)Nc1cc2c3c(c1)CC(=O)N3CCC2	·	–	–	·	–	·
CCCC(=O)C1=C(O)C(C(=O)OC)C(C)(C)CC1=Nc1ccc(N)cc1 (stereo unspecified)	–	–	–	–	–	–
O=[N+]([O-])c1cccc(S(=O)(=O)Nc2ccc(S(=O)(=O)N3CCCC3)cc2)c1	·	–	–	·	–	·
CCOc1ccc(N2C(=O)CC(/C=C3/N(C)c4ccccc4C3(C)C)C2=O)cc1 (stereo unspecified)	–	–	–	–	–	–
O=[N+]([O-])c1ccc(S(=O)(=O)c2cccc(C(F)(F)F)c2)nc1	·	–	–	·	–	·
CCOc1cc(/C=C2\C(=O)N(c3nc(-c4ccc(Br)cc4)cs3)N=C2c2ccccc2)ccc1O	–	–	–	94	–	81
CCN(CC)C(=O)Cn1c(C)c(/C=C/c2cc[n+](C)cc2)c2ccccc21	·	60.3	–	·	–	·
C/C(=N\NC(=O)c1cccc(N/N=C(\C)c2cc(O)ccc2O)c1)c1cc(O)ccc1O	–	–	–	100	–	–
Oc1ccc(C=NCC2COc3ccccc3O2)cc1 (stereo unspecified)	80	–	–	–	–	–
C/C(=N\NC(=O)c1ccccn1)c1ccc(Cl)cc1	·	–	–	–	–	–
CC1CCN(c2ccc(NC(=O)C3CCCN3S(=O)(=O)c3ccc(F)cc3)cc2)CC1 (stereo unspecified)	·	–	–	·	–	·

Screening data (PubChem)
